Results: PubChem BioAssay AID686971 (National Center for Advancing Translational Sciences (NCATS), 2013)
Out of some 360,000 compounds screened, about 7,500 (2.1%) were called active. Not shown: some 8% with an inconclusive outcome. Only a selection was taken, and actives are over-represented in it overall. A number with no mark means an inactive call. Calls come from the whole dose curve; as a rule, active = well fitted cell-killing curve with a large enough effect; inconclusive = small, poorly fitted or top-dose-only effect, or effect the other way, or another doubt; inactive = no such curve, though single readings can be large or run the other way.

assay: qHTS for induction of synthetic lethality in tumor cells producing 2HG: qHTS for the HT-1080-IDH1KD cell line; conditions: HT-1080 IDH1 knockdown viability, ATP luminescence, 48 h; series mostly up to 46.1 µM; activity, negative = toxicity: at the top concentration;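 for activity, negative = toxicity: 0% = DMSO wells and -100% = cell-free medium wells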
How it was run: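 Knockdown cells (IDH1KD HT-1080) received compounds 2 h after plating at 750 cells/well and were kept 48 h at 37 °C in 5% FBS RPMI. A CellTiter-Glo luminescence read gave % activity for curve fitting.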
Potency is the fitted concentration of half-maximal effect.

SMILES	activity, negative = toxicity	Potency
Cc1ccc(C)n1NC(=O)c1ccc([N+](=O)[O-])cc1	-6.65%	–
CCc1ccc(NC(=O)Cn2nnc(C(=O)NCc3ccc(OC)cc3)c2N)cc1	-1.58%	–
O=C(N/N=C\c1cccnc1)c1cc(-c2ccccc2)nc2c(Cl)cccc12	–	9.2 µM (active)
Cc1cccc(S(=O)(=O)N(C)C[C@H]2OCc3cnnn3CCCC(=O)N([C@@H](C)CO)C[C@H]2C)c1	6.99%	–
Cc1cccc(CNC(=O)c2sc(=O)n(Cc3ccccc3C)c2C)c1	-6.96%	–
COc1cccc(-c2nc3nc(C)cc(C)n3c2NC2CCCCC2)c1	7.4%	–
Oc1ccccc1C=NC1CCCCC1N=Cc1ccccc1O (stereo not given)	2.75%	–
Cc1cc(Br)cn2c(Cc3ccccc3C(F)(F)F)c(-c3ccc(Cl)cc3)nc12	-13.7%	–
O=C(/C=C/Sc1ncn[nH]1)c1ccc(Cl)cc1	–	5.8 µM (active)
CCCCn1nnnc1C(c1cc2ccccc2o1)N(C)Cc1ccc(Cl)c(Cl)c1 (stereo not given)	-11.5%	–
COC(=O)COc1cccc2c(=O)n(CC(=O)NCc3ccccc3)ccc12	–	2.31 µM (active)
C=CCN(CC=C)S(=O)(=O)c1ccc(C(=O)Nc2nc3c(s2)CCc2ccccc2-3)cc1	–	14.6 µM (active)
COc1cc(C(=O)OCCCN2CCOCC2)cc(OC)c1OC	6.61%	–
c1ccc2c(NC3C4CC5CC(C4)CC3C5)nc(N3CCOCC3)nc2c1 (stereo not given)	–	18.4 µM (active)
CCCCCc1c(-c2ccc(OC)c(OC)c2)ncn1CCc1ccccc1OC	–	10.3 µM (active)
CCCCc1nc2ccc(F)cc2cc1C	14%	–
Nc1nonc1-n1nnc(C(=O)N/N=C/c2ccccc2O)c1CN1CCCC1	–	14.6 µM (active)
COc1ccc(NC(=O)C2(C)Cc3c(-c4cccc(NC(C)=O)c4)ccnc3O2)cc1OC (stereo not given)	–	14.6 µM (active)
CC1(C(=O)NCc2ccc3c(c2)OCO3)CCN1CCc1ccccc1 (stereo not given)	0%	–
CCOC(=O)/C(C#N)=C/c1cn(CCC(=O)O)nc1-c1ccc(Br)cc1	-2.79%	–
CC1(C)CC(=O)C=C(c2ccc(COC(=O)c3cc(F)cc(F)c3)cc2)C1=O	-10%	–
CCCc1cc(=O)[nH]c(SCC(=O)OCc2ccccc2)n1	0.689%	–
CC(=O)NC(c1cccc(F)c1)c1nc(-c2cccc(F)c2)cs1 (stereo not given)	0.603%	–
CCC(C(=O)Nc1c(C)cccc1C)n1c(-c2cc(C)cs2)nc2ccccc21 (stereo not given)	-20.4%	–
CCOCCC(=O)Nc1ccc2c(c1)c(=O)n(C)n2-c1ccc2ccccc2c1	–	1.46 µM (active)

SMILES	activity, negative = toxicity	Potency
COC(=O)CSC1=C(C#N)C(c2ccccc2OC)C(C(=O)OC)C(=O)N1 (stereo not given)	5.07%	–
Cc1ccc(S(=O)(=O)N2CCCCC2)cc1NC(=O)CCNC(=O)c1ccccc1Cl	3.61%	–
Nc1cc(C(=O)N2CCN(c3ccccc3Cl)CC2)ccc1N1CC2CC(C1)c1cccc(=O)n1C2 (stereo not given)	0.978%	–
COC(=O)c1cc(OC)ccc1-c1ccc(OC)cc1	-0.423% [at 9.24 µM]	–
CC(C)/C=N/NC(=O)c1cc(Br)ccc1O	4.46%	–
CC1=CC(C)(C)NC(=S)N1NC(=O)c1ccccc1Cl	6%	–
CN(C)CCNC(=O)/C(=C/c1cccc([N+](=O)[O-])c1)NC(=O)c1ccccc1	12.4%	–
O=C(/C=C/c1ccc([N+](=O)[O-])o1)NNC(=O)c1ccc(F)cc1	–	2.59 µM (active)
CCNC(=O)C1(C)CCCN(C(=O)c2ccc3ccccc3n2)C1 (stereo not given)	15.4%	–
CCNC(=O)C1(C)CCCN(Cc2noc(-c3ccccc3OC)n2)C1 (stereo not given)	29.5%	–
Cc1ccn(CC(=O)NC2CCCN(Cc3ccccc3F)C2)n1 (stereo not given)	2.55%	–
COc1ccc(NC(=O)CN(C)C(=O)c2cc(C)oc2C)cc1	-0.701%	–
COc1cc(C)c(CN2CCN(C(=O)CCC(=O)c3ccc(C)s3)CC2)cc1OC	-6.68%	–
CC(C)Nc1ncnc2c1ncn2[C@H]1CN(Cc2ccncc2)C[C@@H](CO)O1	8.01%	–
CCN(CCN(C)C)C(=O)c1ccc2nc(C)c(N(C)C(=O)CCc3ccccc3)n2c1	-0.559%	–
CN(NC(=O)c1ccccc1F)c1nc(C(F)(F)F)nc2ccccc12	–	0.206 µM (active)
CCCCCCN1CCN(C2CN(Cc3cn(Cc4ccc(F)cc4)nn3)S(=O)(=O)C2)CC1 (stereo not given)	-1.26%	–
CCN(CC)CCCSc1nc2ccccc2s1	11.7%	–
CCOC(=O)NC(=O)/C(C#N)=C\c1ccccc1	1.01%	–
O=C(O)CC1=C(Nc2ccccc2)C(=O)N(c2ccccc2)C1c1ccc(Cl)cc1 (stereo not given)	0.642%	–
COc1ccc(CN(C)C(=O)CC(c2ccccc2)c2ccccc2)cc1	-14.7%	–
Cc1cn([C@H]2C[C@H](O)[C@@H](/C=C/C(=O)NCCCc3ccccc3)O2)c(=O)[nH]c1=O	-2.08%	–
Cc1cccc(NC(=O)c2ccc(S(=O)(=O)N(C)c3ccccc3)cc2)n1	-21.5%	–
CC(C)(O)C1=C[N+](=O)CC=C1	3.42%	–
COc1ccc(S(=O)(=O)N(C)C)cc1NC(=O)COC(=O)c1n[nH]c2ccccc12	0.573%	–
